# Data as given in PubChem BioAssay (Tox21).
# Records with an inconclusive call do not appear. A number with no mark means an inactive call. Calls of active or inactive are those of the source. The call rests on the fitted dose curve; in most records, active means well fitted inhibition curve with a large enough effect in the repeat runs; inconclusive means weak or mixed curves; inactive means no such curve, though single readings can be large or run the other way.
# Target: Estrogen receptor (Homo sapiens) (UniProt P03372)
# Test: qHTS assay to identify small molecule antagonists of the estrogen receptor alpha (ER-alpha) signaling pathway using the BG1 cell line in the presence of 0.1 nM 17-beta-estradiol (AID 1259244); further: nearly all actives have a fitted effect of over 50% in size
# Conditions: VM7Luc4E2 (BG1) ERE-luciferase, antagonist mode, 0.1 nM E2, 22 h; series mostly up to 92.4 µM; activity change, negative = inhibition: at the top concentration
# Description: National Center for Advancing Translational Sciences [NCATS]
# NIH Chemical Genomics Center [NCGC]
# U.S. Environmental Protection Agency [EPA]
# National Institutes of Environmental Health Sciences [NIEHS]
# National Toxicology Program [NTP]
# U.S. Food and Drug Administration [FDA]
# Estrogen receptor (ER), a member of the nuclear hormone receptor plays an important role in development, metabolic homeostasis and reproduction. Two subtypes of ER, ER-alpha and ER-beta, have similar expression patterns with some uniqueness in both types. Endocrine disrupting chemicals (EDCs) and their interactions with steroid hormone receptors like ER causes disruption of normal endocrine function. Therefore, it is important to understand the effect of environmental chemicals in ER signaling pathway. For identifying ER antagonists, VM7Luc4E2 cell line was used to screen against Tox21 compound libraries.
# VM7Luc4E2 cell line (provided by Denison MS, University of California) endogenously express full-length ER-alpha and is stably transfected with a plasmid containing four estrogen responsive elements (ERE) upstream of a luciferase reporter gene. The current screening for identification of ER-alpha inhibitors against Tox21 compound libraries used lower concentration (0.1 nM) of 17beta-Estradiol as a stimulator.
# Tox21 Assay Protocol Summary:
# VM7Luc4E2 cells were cultured in phenol red free assay medium containing 10% charcoal stripped FBS for 5 days prior to the assay. The cells were dispensed at 4,000 cells/well in 4 uL of assay medium into white wall/solid-bottom 1536-well plates (Corning Life Sciences, Corning, NY) using a Multidrop Combi (ThermoFisher Scientific, Waltham, MA) dispenser. After the assay plates were incubated at 37C and 5% CO2 for 24 hr, 23 nL of compounds dissolved in DMSO, positive controls or DMSO only was transferred to the assay plates by a Pintool station (Kalypsys, San Diego, CA). The transfer of compounds was followed by the addition of 1 uL of 0.1 nM (final concentration) agonist (17beta-Estradiol)/assay medium using a Flying Reagent Dispenser (FRD, Aurora Discovery, San Diego, CA). The plates were incubated at 37C and 5% CO2 for 22 hr. For luciferase reporter gene assay, 4 uL of ONE-Glo reagent (Promega Corporation, Madison, WI) was added to each well using the FRD and after 30 min incubation at room temperature luminescence intensity was measured using ViewLux plate reader (PerkinElmer, Shelton, CT).
# On the % scale 0 is the no-effect control and ±100 the full control effect; potency means the concentration at half of the fitted maximal effect.
# Chain of Estrogen receptor (Homo sapiens) (P03372 whole entry, looked up): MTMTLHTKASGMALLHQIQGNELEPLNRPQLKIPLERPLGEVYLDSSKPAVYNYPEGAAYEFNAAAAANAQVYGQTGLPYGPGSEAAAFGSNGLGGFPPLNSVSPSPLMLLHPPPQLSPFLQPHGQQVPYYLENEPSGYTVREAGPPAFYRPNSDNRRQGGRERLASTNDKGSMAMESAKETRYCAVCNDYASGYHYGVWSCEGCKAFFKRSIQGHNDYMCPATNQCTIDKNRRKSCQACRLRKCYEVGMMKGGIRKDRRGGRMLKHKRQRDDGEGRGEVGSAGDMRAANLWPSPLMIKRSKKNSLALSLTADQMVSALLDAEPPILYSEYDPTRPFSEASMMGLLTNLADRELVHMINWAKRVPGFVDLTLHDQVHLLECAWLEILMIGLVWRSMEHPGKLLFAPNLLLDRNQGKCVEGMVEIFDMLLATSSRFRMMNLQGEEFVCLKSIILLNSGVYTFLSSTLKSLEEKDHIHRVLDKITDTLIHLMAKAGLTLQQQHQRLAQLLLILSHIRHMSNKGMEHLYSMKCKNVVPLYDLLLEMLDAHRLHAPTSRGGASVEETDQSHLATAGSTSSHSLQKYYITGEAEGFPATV
Compound,"activity change, negative = inhibition",Potency
Fc1ccc(Oc2ccnc3cc(Cl)cc(Cl)c23)cc1,12.9%,
N#Cc1ccc(O)cc1,4.3%,
CC(=O)Nc1ccc2c(c1)Cc1ccccc1-2,43.8%,
CC(C)OC(=S)S,2.17%,
C[As+](C)(C)CC(=O)[O-],-1.62%,
CCOP(=S)(OCC)SCS(=O)(=O)CC,-7.73%,
CC(C)CBr,0.479%,
O=C1c2ccccc2C(=O)C1C(=O)C(c1ccccc1)c1ccc(Cl)cc1 (stereo not given),,27.3 µM (active)
CN(CCCC(O)c1cccnc1)N=O (stereo not given),2.75%,
Cc1cc(Cl)ccc1O[C@H](C)C(=O)O,-2.59%,
O=C1C=CC(=O)c2ccccc21,,10.9 µM (active)
CN(CCCC(=O)c1cccnc1)N=O,5.02%,
ClC1=C(Cl)C2(Cl)C3C(Cl)C=CC3C1(Cl)C2(Cl)Cl (stereo not given),,inactive
Oc1cccc(-c2ccccc2)c1,20.1%,
COc1ccc(OC)c(CC(C)N)c1 (stereo not given),-5.05%,
SCc1ccco1,1.18%,
CC(C)OC(=O)C(O)(c1ccc(Cl)cc1)c1ccc(Cl)cc1,-12.4%,
O=c1ssc(Cl)c1Cl,14.5%,
C[C@H]1O[C@@H](O[C@H]2[C@@H](O)C[C@H](O[C@H]3[C@@H](O)C[C@H](O[C@H]4CC[C@@]5(C)[C@H](CC[C@@H]6[C@@H]5CC[C@]5(C)[C@@H](C7=CC(=O)OC7)CC[C@]65O)C4)O[C@@H]3C)O[C@@H]2C)C[C@H](O)[C@@H]1O,,inactive
CC(=O)O[C@H]1CC[C@@]2(C)C(=CC[C@@H]3[C@@H]2CC[C@]2(C)C(=O)CC[C@@H]32)C1,-11.2%,

Compound,"activity change, negative = inhibition",Potency
Oc1ccc(C2(c3ccc(O)cc3)c3ccccc3-c3ccccc32)cc1,,1.72 µM (active)
NC(=O)CCl,1.15%,
COP(=O)(OC)SCn1c(=O)oc2cc(Cl)cnc21,-11.2%,
CC[C@H](C)[C@H]1O[C@]2(C=C[C@@H]1C)C[C@@H]1C[C@@H](C/C=C(\C)[C@@H](O[C@H]3C[C@H](OC)[C@@H](O[C@H]4C[C@H](OC)[C@@H](O)[C@H](C)O4)[C@H](C)O3)[C@@H](C)/C=C/C=C3\CO[C@@H]4[C@H](O)C(C)=C[C@@H](C(=O)O1)[C@]34O)O2,,22.8 µM (active)
CCOC(=O)CC(=O)CCl,10.7%,
O=CC(Br)(Br)Br,-15.5%,
CCC[CH2][Sn]([CH2]CCC)([CH2]CCC)[O]C(=O)c1ccccc1,,0.486 µM (active)
C1CCC2CCCCC2C1 (stereo not given),20.2%,
CCCCN(CCCC)C(=S)[S-].CCCCN(CCCC)C(=S)[S-].[Zn+2],,13.7 µM (active)
CC(O)C#N (stereo not given),-1.05%,
N#Cc1ccccc1N,-13%,
CCc1nn(C)c(C(=O)NCc2ccc(C(C)(C)C)cc2)c1Cl,,0.0863 µM (active)
Clc1ccc(-c2ccc(Cl)c(Cl)c2Cl)c(Cl)c1Cl,19.6%,
Cc1c(Cl)c(=O)oc2cc(OP(=O)(OCCCl)OCCCl)ccc12,-9.84% [at 42.5 µM],
CCOC(=O)c1ccccc1S(=O)(=O)NC(=O)Nc1nc(Cl)cc(OC)n1,0.186%,
C=CC(=O)N(C)C,11.4%,
OC(c1ccc(Cl)cc1)(c1ccc(Cl)cc1)C(Cl)(Cl)Cl,2.93%,
N#CCCO,1.91%,
CNC(C)Cc1ccc2c(c1)OCO2 (stereo not given),-15.1%,
CCC(C)(C)C(=O)OC1=C(c2ccc(Cl)cc2Cl)C(=O)OC12CCCCC2,65.1%,
